# Results: the supplement of paper PMC11417369
# In all, about 25,000 sequences were measured (“ln(normalized median fluorescence intensity)”: median about 9.7, highest 2% from about 11 on). Only a selection was taken, and the highest values are over-represented in it overall.
# Tested on: PfAP2-HC AP2 domain (GST-tagged)
# Experiment: gcPBM binding intensity (ln(normalized median fluorescence intensity)); higher = stronger DNA binding
# How it was run: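 Binding intensity is defined as the maximum Masliner-normalised natural-log median intensity across replicate spots for either probe orientation. It was measured on an Agilent 4 × 180k array of primer-extended double-stranded 36-bp intergenic genomic probes and negative controls, to which GST-tagged P. falciparum DNA-binding domains made in E. coli were applied for 1 h in 1× PBS with 1% milk, 0.2 mg/ml BSA, 0.5% salmon testes DNA and 0.03% Triton X-100. Detection was by Alexa488 anti-GST antibody and scanning at 488 nm.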
row,Sequence,gcPBM binding intensity (ln)
1,TAATTTTTGAAACACACACACATATATATATATATA [CACACA_site94],10.5
2,AAAACATACCTATATACACACATATAAATATAAATA [CACACA_site6956],10.1
3,TTTATTAAGAAACACACACACACACCCAAAATAAAA [CACACA_site242],10.5
4,TTTCTTTTTCGATATACACACTGTATGTGTCTAAAA [CACACA_site6054],9.95
5,AAAAATGAATTATTTTGTACATATATATATATATAT [XGTACX_site3410],9.74
6,TATAGATGTATGTACATACACACATATATAAATAAA [CACACA_site1789],10
7,TCTTCCATTTTTATTACACACATAAATATGAAATCG [CACACA_site3471],9.74
8,TATAAATTAAAATCAGTGCATATTTTGAAAAACCTC,9.66
9,TATATACACGCACATACACACAAATAAAAAAACACC [CACACA_site7578],10.2
10,TATACAATATAAAATACACACGCACCCAAAAAAAAA [CACACA_site9174],10.3
11,ATCTTATATGATCACACACACACGCACAAAACAGAA [CACACA_site4913],10.4
12,ATATTGACAGGAAAAATTTTCTTTGAATCTTTAAAA [CACACA_negctrl_site1191],9.29
13,TTATACGATAATATGACACACAATACAAAAATGTAA [CACACA_site1918],9.86
14,TTATACACAAAAAAAAAAATATATATATATATATAT [XGTACX_negctrl_site5],9.49
15,CGCACCCACAGACACACACACACATATATATATATA [CACACA_site2202],11.4
16,CCCCCCCACGGACACACACACATACATACCACATAT [CACACA_site5303],11.3
17,TATACAGATGGACACACACACATATATATATATATA [CACACA_site5272],11
18,ATATATAACGGGCACACACACATTTACGTATGAATA [CACACA_site1833],11.1
19,AATAAACATAAATACACACACAAAAAAAAAAACATA [CACACA_site4396],10.3
20,ATATTATACATTTATACACACATAAAAAGACAAAAA [CACACA_site3565],9.92
21,TAGTAAAAGATATACACACACCAAAAAATATAATTA [CACACA_site7142],10.5
22,TTTTTGTTACCTATTGTGCACTTCATATAAATTAAA,9.74
23,AAGTAAAATAAGTATACACACATAAATATATATATA [CACACA_site685],10.1

row,Sequence,gcPBM binding intensity (ln)
1,ATATTAAAGATATATACACACATATTTATAAATATA [CACACA_site7127],9.78
2,TAATAATAAAAATAAACACACATATATCTGTATTTA [CACACA_site5572],9.74
3,CAGATAGACTTATATGCATGCATTCACCTGCCAACA [TGCATGCA_site158],9.66
4,CGCACAAAAATATACACACACACATATATATTTATT [CACACA_site3645],10.4
5,CAATCAAATAGACACACACACACCTAAACATAAAAG [CACACA_site7322],11.1
6,TATATATAGAAACACACACACACACCCAAGCGTAGC [CACACA_site63],10.6
7,AATCACAACAGACACACACACAAAAAAAAAAAAAAA [CACACA_site1442],10.1
8,ATTATAGACACGCGCACACACAACAAAAAAAAAAAA [CACACA_site9180],11.3
9,AAAAAAAAAAAAAAAACACACATACACCCAGACACA [CACACA_site5807],11.3
10,GTTATAGAAGCATTCACACACACACCCACATACACA [CACACA_site1465],11.2
11,ACATAATTAACAAATACACACACACCCACCCACAAA [CACACA_site8069],10.7
12,GCCAAAAGGATATGCACACACACACCCATATATATA [CACACA_site2198],10.6
13,AAAGGTGTATTTAATACACACGTGTCATTAAAATTG [CACACA_site4508],9.71
14,CATTTTGTTTTAAAGTGTACATTATGTAATATAAAA [XGTACX_site647],9.33
15,TATAGATACCTATACACACACACACGGACATATATA [CACACA_site7585],10.8
16,ATATATATTTAAACTACACACGCATATCTTAGAAAT [CACACA_site8348],10.1
17,TACATGTATAAATAAGCACACATGTGGATATGTACA [CACACA_site93],10
18,ATCAAGCACGGACACACACACACACCCAGACCCCCA [CACACA_site4360],10.6
19,ATATATATATATATGTGTACATATATATATCATATG [XGTACX_site3126],9.68
20,CACAGACACGGACACACACACATATATATATATATA [CACACA_site5248],10.4
21,ATAATAAGCAGACACACACACACAAAAAAAAAAAAA [CACACA_site6477],11
22,AAAAAAAAAAAAAACACACACACATAGACCTCCAAT [CACACA_site3563],11.3
23,TATTATATTTATTTATGTACACATATACTTAAATAA [XGTACX_site1355],9.69

row,Sequence,gcPBM binding intensity (ln)
1,CAAAATTAATAAGTCACACACACATATATAATATAT [CACACA_site798],11
2,GCCGCACCCAGATACGCACACAAGAAAAAAATATTC [CACACA_site3456],9.8
3,AATTAACAAAAACACACACACACACCGACAAAAAAA [CACACA_site4444],10.9
4,AAGAATTATAGAAACACACATACATACAGACATACA [CACACA_site1943],10.1
5,AAAAAAAAAAAAAAAAAAAAAAAAAAAATACGAAAG [GTGCAC_negctrl_site729],9.46
6,TTTAAGCAAAAACACACACACATATATATATATATA [CACACA_site349],11.1
7,ATAAAATGAACAAACACACACACATATATATATATA [CACACA_site2402],10.9
8,AAATAAAACAGACACACACACACATACACAAAAAAA [CACACA_site7753],10.9
9,AACAAACACGGACACACACACACACTAGAATGATTA [CACACA_site5364],10.7
10,ATTATTTTGTTTATTACATGCAGGTGTATATTACAG [TGCATGCA_site723],9.59
11,TAAATAAATTTATACACACACACACGGATATAAATA [CACACA_site6532],10.6
12,GTCATATTAATATGTACACACATATTTATATTTATA [CACACA_site6798],9.83
13,ATAAATATGGAGCACACACACATAAACATACATATA [CACACA_site421],11.1
14,AAAAAAAAATTAAAAACACACATATAAATAAATATA [CACACA_site6845],9.8
15,AAAAATTTGGCATACACACACACACCCACACCCACA [CACACA_site587],10.4
16,TACATACATACATACACACACACATATATATATATA [CACACA_site42],10.2
17,ATAATAAGGTTAAGCACACATATTACATATATAACT [CACACA_site3356],10
18,TTTGGTTATATTTAAAAAAGACTAATGAAAATTAAA [XGTACX_negctrl_site526],9.35
19,AAACCGTGGGAGCACACACACACACCCACCCATATA [CACACA_site332],10.4
20,TTATTTATTTATTATAGTTCACTTGAAAATACAAGA [CACACA_negctrl_site1480],9.38
21,ATAAAAATGGTGTTAACACACACATATATATATATA [CACACA_site8089],9.83
22,ATTAATTATATATATACACACACATACACCCAAATA [CACACA_site9126],10.3
23,AAAAAAAAAAAAAACACACACACACGCATACAAAAT [CACACA_site6794],10.6

row,Sequence,gcPBM binding intensity (ln)
1,AAAATTGAACCTGACAAGGTATTTTATTATTTATTA [TGCATGCA_negctrl_site181],9.44
2,AAGAAATATTTATACACACACACAAACATATATATA [CACACA_site1912],10.5
3,AATATTTTGAACAACAGTACTCTTTCTTTCTTTCTT [XGTACX_site7212],9.51
4,AAAAAAAAAAAAAAAACACACACATACACCCAAAAA [CACACA_site7910],10.5
5,AATAGATATATAAATACACACAAACATACCTATATA [CACACA_site7823],10.6
6,AAGGACAACAAACAAACACACACAAAAAAAAAATAA [CACACA_site9263],10.2
7,AAGTTTTATATTTATTAAATTTTTTTTTTTCCTTTT [XGTACX_negctrl_site184],9.2
8,AAAATAATGTATATAGTGCAAATGAAAACGAAAAAA [GTGCAC_site9455],10.1
9,GGCATACACGGACACACACACACACCGACATATATA [CACACA_site4493],11.5
10,CTTTCGGTTGGAGAGGTGCGCTTCTCCTTTATAATA,9.61
11,TACATAAATTAAAACACACACACACTAAAAAAAAAA [CACACA_site7130],10.5
12,CACGCACGCAGACACACACACACACGCACATATATA [CACACA_site6303],10.6
13,TTTTTTTCTTTTCAAACACACAATTGGTATATATTA [CACACA_site3320],9.81
14,AAAAAAAAAAAGCACACACACATATGCGTATATATA [CACACA_site954],10.9
15,TTAACAAATAAACACACACACACACCCAAAAAAAAA [CACACA_site8068],11.1
16,TTTTTTTTTTTTTTTTTTTGATTCTTATAAAAATTT [GTGCAC_negctrl_site240],8.56
17,TATACAGACAGACACACACACATATATATATATATA [CACACA_site1734],10.2
18,CATATATACACATACACACACACACGGACACGCACA [CACACA_site6910],10.5
19,CGTAGCCGCACTAACACACACAAATATACGCAATCA [CACACA_site2898],10.1
20,CATAAATTAAAACACACACACACAAAAAAAAAAAAA [CACACA_site2262],11.6
